Source: PubChem BioAssay
Unmarked numbers belong to inactive results. No rule for the calls is given here.

These compounds were tested against Pantothenate synthetase (Mycobacterium tuberculosis (strain ATCC 25618 / H37Rv)) (UniProt P9WIL5) (assay: Coupled enzyme confirmation of inhibitors against recombinant Mtb PanC (AID 375;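 also: 0% = full reaction with vehicle and 100% = no enzyme background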)). Details: coupled enzyme assay; at 10 µM, hits give high values.
Chain of Pantothenate synthetase (Mycobacterium tuberculosis (strain ATCC 25618 / H37Rv)) (P9WIL5 whole entry, looked up): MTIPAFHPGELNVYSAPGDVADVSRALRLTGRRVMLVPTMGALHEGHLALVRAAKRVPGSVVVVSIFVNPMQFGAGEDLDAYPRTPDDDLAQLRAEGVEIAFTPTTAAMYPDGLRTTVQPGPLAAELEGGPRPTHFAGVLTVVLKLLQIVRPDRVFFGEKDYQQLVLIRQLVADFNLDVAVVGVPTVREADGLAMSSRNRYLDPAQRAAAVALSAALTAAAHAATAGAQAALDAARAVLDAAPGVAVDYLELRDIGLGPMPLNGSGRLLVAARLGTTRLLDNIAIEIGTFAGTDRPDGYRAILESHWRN

Row | SMILES | inhibition
1 | Cn1c(C(=O)NCCC2=CCCCC2)cc2c(=O)n3ccccc3nc21 | 0%
2 | COc1ccc(S(=O)(=O)NCCSCc2ccco2)cc1Cl | 0%
3 | O=C(CSc1oc(-c2ccco2)nc1S(=O)(=O)c1ccccc1)NCC1CCCO1 (stereo not drawn) | 0%
4 | CSCCC(NC(=O)CCN1C(=O)c2ccccc2C1=O)C(=O)O (stereo not drawn) | 0%
5 | FC(F)(F)C(F)(F)C(F)(F)c1nnc2ccc(N3CCOCC3)nn12 | 3%
6 | Cc1nnc(Nc2ccccn2)c2ccccc12 | 0%
7 | Cc1cc(C(=O)Nc2cccnc2)no1 | 0%
8 | COC(=O)c1ccccc1NC(=O)c1ccc(COc2ccccc2)o1 | 0%
9 | CCOC(=O)c1cc(-c2ccc(N)cc2)sc1N | 0%
10 | CN(Cc1nc(-c2ccncc2)no1)S(=O)(=O)c1ccc(Cl)cc1 | 0%
11 | Cc1nc2ncnn2c(N2CCC(C(=O)NC3CCCC3)CC2)c1Cc1ccccc1 | 1%
12 | CC(C)CCNC(=O)NC(=O)CSc1nnc(-c2ccccc2F)n1N | 0%
13 | Nc1nc(NC(=O)c2cccs2)nn1-c1ccccc1 | 1%
14 | CCOP(=O)(c1ccc(N(C)C)cc1)C(O)c1cc(OC)c(OC)c(OC)c1 (stereo not drawn) | 0%
15 | Cc1nc(N2CCC(C)CC2)c2c(C)c(C(=O)O)sc2n1 | 0%
16 | O=C1NC(c2ccccc2)(C(F)(F)F)SC2=CCCCCN12 (stereo not drawn) | 0%
17 | CCCn1c(=O)c2ccccc2n2c(SCCOc3ccccc3F)nnc12 | 0%
18 | CCc1c(C)nc2ncnn2c1N1CCC(C(=O)NCc2cccc(OC)c2)CC1 | 0%
19 | CCOc1nc(-c2ccncc2)nc2ccccc12 | 0%
20 | CCCc1nn(CCc2ccccn2)c(N)c1CC | 6%
21 | CCOC(=O)N1CCC(NC(=O)c2ccc3c(c2)N(C)CCS3)CC1 | 6%
22 | CCOC(=O)N1CCN(C(=O)c2ccc(N3C(=O)CCC3=O)cc2)CC1 | 0%
23 | O=c1c2ccccc2nc(-c2cccc(Cl)c2)n1O | 4%
